Legend:
Details in all cases: treatment time: 24 h
A549-ACTB-RAB5A [1] = assay: lowest phenotypically active concentration; higher = less potent
Outline: (§1)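 After 24 h at 0.3, 1, 3 or 9 µM, with four wells per treatment, fifteen gene-edited A549, HepG2 and WPMY1 reporter lines carrying BFP, GFP and RFP/FusionRed were imaged live. Each well's live-cell features were expressed relative to solvent control wells. Deviation required ≥3 of 4 wells past the 95th percentile of control Euclidean distances, and reproducibility a median replicate Pearson correlation over the 95th percentile of non-replicates. Phenotypic activity rested on both.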

A549-CANX-COX4 [2] = assay: as above
Outline: as §1

A549-GM130-SQSTM1 [3] = assay: as above
Outline: as §1

A549-TP53BP1-CLTA [4] = assay: as above
Outline: as §1

A549-TUBA1B-RELA [5] = assay: as above
Outline: as §1

HepG2-GM130-SQSTM1 [6] = assay: as above
Outline: as §1

A549-ACTB-RAB5A [7] = assay: phenotypically active (imaging signature differs from DMSO and reproducible) at any of 0.3-9 uM (binary (1 = active, 0 = inactive)); higher = active
Outline: as §1

A549-CANX-COX4 [8] = assay: as above
Outline: as §1

A549-GM130-SQSTM1 [9] = assay: as above
Outline: as §1

A549-TP53BP1-CLTA [10] = assay: as above
Outline: as §1

A549-TUBA1B-RELA [11] = assay: as above
Outline: as §1

HepG2-ACTB-RAB5A = assay: as above
Outline: as §1

HepG2-CANX-COX4 = assay: as above
Outline: as §1

HepG2-GM130-SQSTM1 [12] = assay: as above
Outline: as §1

HepG2-TP53BP1-CLTA = assay: as above
Outline: as §1

HepG2-TUBA1B-RELA = assay: as above
Outline: as §1

WPMY1-CANX-COX4 = assay: as above
Outline: as §1

WPMY1-GM130-SQSTM1 = assay: as above
Outline: as §1

WPMY1-TP53BP1-CLTA = assay: as above
Outline: as §1

WPMY1-TUBA1B-RELA = assay: as above
Outline: as §1

Row | SMILES | lowest phenotypically active concentration (A549-ACTB-RAB5A [1]) | lowest phenotypically active concentration (A549-CANX-COX4 [2]) | lowest phenotypically active concentration (A549-GM130-SQSTM1 [3]) | lowest phenotypically active concentration (A549-TP53BP1-CLTA [4]) | lowest phenotypically active concentration (A549-TUBA1B-RELA [5]) | lowest phenotypically active concentration (HepG2-GM130-SQSTM1 [6]) | phenotypically active (A549-ACTB-RAB5A [7]) | phenotypically active (A549-CANX-COX4 [8]) | phenotypically active (A549-GM130-SQSTM1 [9]) | phenotypically active (A549-TP53BP1-CLTA [10]) | phenotypically active (A549-TUBA1B-RELA [11]) | phenotypically active (HepG2-ACTB-RAB5A) | phenotypically active (HepG2-CANX-COX4) | phenotypically active (HepG2-GM130-SQSTM1 [12]) | phenotypically active (HepG2-TP53BP1-CLTA) | phenotypically active (HepG2-TUBA1B-RELA) | phenotypically active (WPMY1-CANX-COX4) | phenotypically active (WPMY1-GM130-SQSTM1) | phenotypically active (WPMY1-TP53BP1-CLTA) | phenotypically active (WPMY1-TUBA1B-RELA)
1 | CC(=O)NCC(=O)N1[C@@H]2CC[C@H]1c1ccc(Nc3ncc(C(F)(F)F)c(NC4CCC4)n3)cc12 | ≤ 0.3 µM | ≤ 0.3 µM | ≤ 0.3 µM | ≤ 0.3 µM | ≤ 0.3 µM | ≤ 0.3 µM | 1 (active) | 1 (active) | 1 (active) | 1 (active) | 1 (active) | 1 (active) | 1 (active) | 1 (active) | 1 (active) | 1 (active) | 1 (active) | 1 (active) | 1 (active) | 1 (active)
2 | Cc1cc(Nc2cc(N3CCN(C)CC3)nc(Sc3ccc(NC(=O)C4CC4)cc3)n2)[nH]n1 | ≤ 0.3 µM | ≤ 0.3 µM | ≤ 0.3 µM | ≤ 0.3 µM | ≤ 0.3 µM | ≤ 0.3 µM | 1 (active) | 1 (active) | 1 (active) | 1 (active) | 1 (active) | 1 (active) | 1 (active) | 1 (active) | 1 (active) | 1 (active) | 1 (active) | 1 (active) | 1 (active) | 1 (active)
3 | CS(=O)(=O)c1cccc(CNc2nc(Nc3ccc4c(c3)CCC(=O)N4)ncc2C(F)(F)F)c1 | 3 µM | 3 µM | 3 µM | 3 µM | 3 µM | 3 µM | 1 (active) | 1 (active) | 1 (active) | 1 (active) | 1 (active) | 1 (active) | 1 (active) | 1 (active) | 1 (active) | 1 (active) | 1 (active) | 1 (active) | 1 (active) | 1 (active)
4 | CC(C)(C)c1cnc(CSc2cnc(NC(=O)C3CCNCC3)s2)o1 | ≤ 0.3 µM | ≤ 0.3 µM | ≤ 0.3 µM | ≤ 0.3 µM | ≤ 0.3 µM | ≤ 0.3 µM | 1 (active) | 1 (active) | 1 (active) | 1 (active) | 1 (active) | 1 (active) | 1 (active) | 1 (active) | 1 (active) | 1 (active) | 1 (active) | 1 (active) | 1 (active) | 1 (active)
5 | O=C1c2c(O)ccc(O)c2C(=O)c2c(NCCNCCO)ccc(NCCNCCO)c21 [mitoxantrone] | ≤ 0.3 µM | ≤ 0.3 µM | ≤ 0.3 µM | ≤ 0.3 µM | ≤ 0.3 µM | ≤ 0.3 µM | 1 (active) | 1 (active) | 1 (active) | 1 (active) | 1 (active) | 1 (active) | 1 (active) | 1 (active) | 1 (active) | 1 (active) | 1 (active) | 1 (active) | 1 (active) | 1 (active)
6 | COc1ccc(S(=O)(=O)N(C(C)=O)c2ccccc2/C=C/c2cc[n+]([O-])cc2)cc1 | 1 µM | 3 µM | ≤ 0.3 µM | 3 µM | ≤ 0.3 µM | 3 µM | 1 (active) | 1 (active) | 1 (active) | 1 (active) | 1 (active) | 1 (active) | 1 (active) | 1 (active) | 1 (active) | 1 (active) | 1 (active) | 1 (active) | 1 (active) | 1 (active)

From the supplement of paper PMC7411054
